# High-throughput results: PubChem BioAssay, several laboratories
# An excerpt weighted towards active compounds, which were near 2.2% of everything screened.
# KLF5 inh: inhibitors of KLF5 expression | actives 0.23% (n = 290,000) | AID 1700 | DLD-1 KLF5 promoter-luciferase reporter, luminescence | inhibition, % at 5 µM;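 active = inhibition above a per-plate limit of that plate's mean compound inhibition plus 3 SD, cut at about 60% in these data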;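 also: 0% = DMSO wells and 100% = LY294002 at 200 µM; higher means less KLF5 promoter-driven luciferase light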
# Ba/F3 V617F tox: reduce viability of Ba/F3 cells dependent on JAK2V617F; Ba/F3 EpoR-JAK2V617F viability, ATP luminescence; inhibition, % at 5.6 µM; actives 1.1% (n = 220,000);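 active = inhibition above the campaign mean plus 3 SD over all tested compounds, cut at about 24% in these data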;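 also: cytokine-independent growth of Ba/F3 cells driven by EpoR plus mutant JAK2; 0% = DMSO-treated cells and 100% = JAK inhibitor I control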
# aSyn 5UTR inh: MLPCN primary screen, SNCA 5' untranslated region. alpha-synuclein 5'UTR reporter, inhibitor activity. inhibition, % (tested at 7.5 µM). actives 0.82% (n = 300,000); in the data active = inhibition above about 60%;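 also: H4 neuroglioblastoma cells stably carrying SNCA 5'UTR luciferase fusion; 0% = DMSO wells and 100% = positive control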
# IEC-6 cytotox: counter-screen for KLF5 inhibitors: cytotoxicity in IEC-6 cells; IEC-6 cytotoxicity, luminescence viability; inhibition, % at 5 µM; actives 0.78% (n = 290,000); AID 1825; in the data active = inhibition above about 22%;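 also: 0% = plate median of test compound wells and 100% = cytotoxic reference compound wells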
# BaF3 parental: counter-screen for JAK2V617F inhibitors: parental Ba/F3 viability inhibitors; CellTiter-Glo ATP luminescence; inhibition, % at 5.6 µM; actives 1.1% (n = 220,000); AID 1486;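 active = inhibition above a per-campaign cutoff, the mean inhibition of all tested compounds plus 3 SD, cut at about 27% in these data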;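 also: 0% = DMSO wells and 100% = JAK Inhibitor I control wells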
# APP transl inh: APP translation inhibition; SH-SY5Y APP 5'UTR-luciferase reporter, luminescence; inhibition, % at 2 µM; actives 0.82% (n = 190,000);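 active = inhibition above a set limit, derived from the sample mean plus 3 SD, cut at about 45% in these data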
# The depositor's hits bear a star; x = no result given.
SMILES,KLF5 inh,Ba/F3 V617F tox,aSyn 5UTR inh,IEC-6 cytotox,BaF3 parental,APP transl inh
O=C(/C=C/Nc1ccc(S(=O)(=O)Nc2cnc3ccccc3n2)cc1)c1ccccc1,-16,-1,15,-1,52*,x
Cc1ccc(/C(C#N)=C\c2ccc(N3CCOCC3)o2)cc1,-41,2,-313,2,36*,8
O=C1/C(=C/c2cccnc2)CC/C1=C\c1cccnc1,-6,-2,-65,0,1,-14
CCSc1nnc(-c2ccc(S(=O)(=O)N3CCCC3)cc2)n1C,-6,0,-36,2,1,73*
COc1cc(/C=N/NC(=O)C(Cc2c[nH]c3ccccc23)NC(=O)OCC(C)C)cc([N+](=O)[O-])c1O (stereo not given),27,4,11,2,6,-3
CC(NC(=O)Cn1c(NCCO)nc2ccccc21)C1CC2CCC1C2 (stereo not given),-10,6,-5,3,5,-1
CCC1CCCCN1CCCNC(=O)c1ccc(N2CCOCC2)c(NS(=O)(=O)c2ccc(OC)cc2)c1 (stereo not given),-15,-8,-4,-2,52*,0
Cc1cc(C)c(S(=O)(=O)Nc2cc(SCC(=O)O)c(O)c3ccccc23)cc1C,-23,1,67*,8,11,6
O=C(Nc1nnc(SCc2ccc(F)cc2)s1)c1ccccn1,4,3,63*,78*,14,44
Cc1coc2cc3oc(=O)c(CCC(=O)N4CCC(C(=O)O)(c5ccccc5)CC4)c(C)c3cc12,-24,x,-17,5,x,x
OCCN=C1CCCc2c1[nH]c1ccc(Br)cc21,-1,-1,62*,-2,2,-3
CC(=O)c1cccc(NC(=O)CSc2ccc(-c3ccccn3)nn2)c1,-16,x,69*,-3,x,x
COc1cc(C(=O)Nc2nc(C)c(Cc3ccc4c(c3)OCO4)s2)cc(OC)c1OC,-7,82*,-25,16,74*,86*
CCCCN1C2=NCCCN2c2cc(C)c(C)cc21,-16,51*,12,6,59*,-2
COc1ccc2nc(NC(=O)CN3CCN(C)CC3)sc2c1,-51,-2,-34,-2,3,-1
CC(C)Cc1cc(-c2ccco2)c(C#N)c(N)n1,-15,-2,70*,-2,1,-12
N#Cc1c(NC(=O)CSc2ncn[nH]2)sc2c1CCCC2,6,-1,84*,5,6,x
O=C(C[n+]1cc(-c2ccc(Br)cc2)n2c1CCCCC2)c1ccccc1,-11,38*,-15,-2,49*,16
CN=c1scc(-c2ccccc2F)n1/N=C(\C)c1cccnc1,-56,6,-163,3,38*,-186
COc1c(Cl)cc(Cl)cc1/C=N/n1cnnc1,-13,-4,17,-5,-2,55*
CC(C)n1cc(/C=C/c2cc[n+](C)cc2)c2ccccc21,-12,x,-4,10,x,x
O=C(Cn1ncc2c(=O)oc3ccccc3c21)NCc1cccnc1,-22,5,7,9,11,-1
Fc1ccc(NC(=S)N2CCc3ccccc3C2)c(F)c1,-3,15,-49,2,39*,8
CCN1CCN(CCCNC(=O)c2ccc(/C=C3/Oc4ccccc4N(Cc4cccc(C)c4)C3=O)cc2)CC1,-10,x,101*,-1,x,x
Cc1ccc(CC(C(=O)O)C(C)C(=O)Nc2ccc(F)cc2)cc1 (stereo not given),-21,x,-10,0,x,x
SMILES,KLF5 inh,Ba/F3 V617F tox,aSyn 5UTR inh,IEC-6 cytotox,BaF3 parental,APP transl inh
Cc1ccc(CSc2ncnc3ccccc23)cc1,-2,4,-30,-1,3,-21
Clc1ccc(CSc2nnc(-c3ccc4c(c3)OCO4)o2)cc1,-37,-3,-4,-2,5,4
Nc1c(C(=O)Nc2ccc(S(=O)(=O)N3CCCC3)cc2)sc2nc3ccc(OC(F)(F)F)cc3cc12,12,-3,109*,-2,7,73*
O=C(NNc1nc(-c2ccc(F)cc2)cs1)c1ccccc1,2,4,90*,-1,10,6
CCOc1ccc(C2=Nn3c(nnc3-c3ccco3)SC2)cc1,-61,-1,23,8,0,9
CCCn1c(C)nnc1SCC(=O)NC1CCCCC1,-11,x,-1,0,x,x
COc1ccc(OC)c(S(=O)(=O)NCC(c2ccco2)S(=O)(=O)c2ccccc2)c1 (stereo not given),x,x,2,x,x,x
COc1ccc(NC(=O)O/N=C/c2ccc(Br)cc2)cc1,-13,x,-21,-4,x,x
CC(=O)C1=NN(c2ccccc2)C(c2cccs2)N1c1ccccc1 (stereo not given),-41,22,x,-3,43*,10
Cc1onc(-c2ccccc2Cl)c1C(=O)N1CCN(S(=O)(=O)c2ccc(F)c(F)c2)CC1,-14,x,-5,-1,x,x
COc1ccc(C(=O)/C=C2/c3ccccc3CC(C)(C)N2C)cc1,4,4,-19,13,4,48*
O=C(C[n+]1ccc(C(=O)NCCCO)cc1)c1cccc(Br)c1,1,-1,-10,1,1,x
Cc1ccc(C(C)C)c(OCc2ccc(C(=O)N/N=C/c3ccc(C(=O)O)cc3)cc2)c1,-28,0,37,7,3,x
COc1ccc(OC)c(C2C(C(=O)c3ccco3)=C(O)C(=O)N2CC2CCCO2)c1 (stereo not given),-2,x,16,6,x,x
CC(C)(C)NC(=O)C(OC(=O)Cn1nnc(-c2ccc(F)cc2)n1)c1ccncc1 (stereo not given),-37,1,15,-2,93*,-22
Cc1ccc(NC(=O)N2CCCC2C(=O)NCCC2=CCCCC2)cc1 (stereo not given),-27,-3,17,0,-1,48*
Cc1nn(-c2ccccc2)c(Cl)c1C(=O)NCC(C)C,-41,-5,-12,-5,-1,77*
Cc1ccccc1OCCN1C(=O)C(=O)c2cccc(C)c21,-23,2,-16,10,9,x
CC(C)Oc1ccc(Cc2cnc(N)nc2N)cc1,-8,10,8,-4,4,9
OC(COc1ccc(Br)cc1)CN1CCC(Cc2ccccc2)CC1 (stereo not given),-22,x,18,0,x,x
Cc1nnc(N2C(=O)C(=O)/C(=C(\O)c3ccc4c(c3)CC(C)O4)C2c2ccccc2)s1 (stereo not given),-41,x,-54,3,x,x
COc1ccc(Cn2c(C3CC3)nc3ccc(NC(C)=O)cc3c2=O)cc1,-99,-1,-121,0,3,-142
COc1ccc(-c2nnc(SCC(=O)c3cc(C)n(Cc4cccs4)c3C)o2)cc1,-13,0,-4,2,2,-5
CC1=CC(C)C2COC(c3ccc[n+](C)c3)C1C2C (stereo not given),-56,35*,-7,-7,40*,-3
c1ccc(-c2cn3nc(-c4ccccc4)sc3n2)cc1,x,x,101*,x,x,x
CC(=O)OCc1nc2sc(C)c(C)c2c(=O)[nH]1,-26,-4,-1,2,-1,59*
O=C(CCN1CCN(Cc2ccccc2)CC1)Nc1cccc(Br)c1,-21,x,-9,-6,x,x
